Experimental data as given in ChEMBL document CHEMBL4513216, “Probing the Open Global Health Chemical Diversity Library for Multistage-Active Starting Points for Next-Generation Antimalarials” (ACS Infect Dis, 2020).
Out of some 65,000 compounds screened, about 2,100 (3.2%) showed an effect of 50% or more. The median lay at about -52%. Only a selection was taken, and strong results are over-represented in it overall.

These compounds were tested on Plasmodium falciparum (assay: Screen against P. falciparum Asexual Blood Stage (ABS), at 5uM). Conditions: tested at 5 uM.
Assay type: functional, Dd2
Compound `c1cncc(COCc2nnc3n2CCN(Cc2ccco2)C3)c1` has an INHIBITION of -119%.
`OC1(CN2CCCCC2)CCN(c2nccc(C(F)(F)F)n2)C1` (configuration not stated) gave an INHIBITION of -41.9%.
Compound `COC(=O)c1ccc(N2CCN(C(=O)c3cccnc3)C(C)C2)cc1` (configuration not stated) has an INHIBITION of -5.1%.
Compound `CC(c1cccs1)N(C)Cc1cnc(-c2ccccn2)nc1` (configuration not stated) has an INHIBITION of -132%.
`Cc1[nH]c(=O)[nH]c(=O)c1CN1CCCC(CCc2ccc(F)cc2F)C1` (configuration not stated) was tested, and the INHIBITION was 52%.
With `N#Cc1ccc(CN2CCCC2Cn2cccn2)c(F)c1` (configuration not stated) the INHIBITION was -129%.
For `CC(OCC1CC1)C(=O)Nc1cccc(C(=O)Nc2ccncc2)c1` (configuration not stated), the INHIBITION was -140%.
`Cc1csc(N2CCCN(C(=O)C3(C#N)CCCCC3)CC2)n1` gave an INHIBITION of -43.4%.
With `COc1c(CNCc2ccccc2Cn2cccn2)c(C)nn1C` the INHIBITION was 57.4%.
Compound `CN(Cc1ccco1)C[C@H]1OC[C@@H]2CCN(Cc3ccncc3)C[C@@H]21` has an INHIBITION of 2.4%.
In the case of `Cc1cc2n(n1)CC(CNC1CCN(Cc3ccncc3)CC1)CN2` (configuration not stated), the INHIBITION is reported as -0.937%.
Work on `COCCNc1cccc(C2CCCN2)n1` (configuration not stated) yielded an INHIBITION of -86.4%.
`Cc1cn2nc(Sc3nnc(C(C)C)n3C)sc2n1` was tested, and the INHIBITION was -104%.
With `COc1ccccc1N1CC(NC(=O)c2cc(C(C)C)nn2C)CC1=O` (configuration not stated) the INHIBITION was -102%.
`O=C1[C@@H]2CC[C@@H](CN(c3ncnc4ccsc34)C2)N1CC1CC1` was tested, and the INHIBITION was -85.4%.
Compound `O=S(=O)(NCC1(O)CCOc2ccccc21)c1ccc(Br)s1` (configuration not stated) has an INHIBITION of 59.2%.
With `CC(=O)N1CC[C@H](c2nc3cc(C)ccc3o2)C1` the INHIBITION was -68.8%.
Work on `Cc1ccc(NC2CCN(C(=O)c3c(C)nn(C)c3Cl)CC2)nn1` yielded an INHIBITION of 62.2%.
`CC1CN(Cc2cccc(C#N)c2)CCN1c1ccc2nncn2n1` (configuration not stated) gave an INHIBITION of 50.9%.
`COc1ccc(CC(=O)N2CCCC(n3nc(C)cc3C)C2)cc1` (configuration not stated) was tested, and the INHIBITION was -9.14%.
`Cc1cc2ccccc2n1CCC(=O)N1CCCC2(CC1)CNC(=O)O2` (configuration not stated) was tested, and the INHIBITION was 21.3%.
Work on `c1cnc(N2CCC3(CCN(CC4CCOC4)CC3)C2)nc1` (configuration not stated) yielded an INHIBITION of -14.7%.
With `CNS(=O)(=O)c1cccc(C(C)NCc2ccc(C)o2)c1` (configuration not stated) the INHIBITION was 23.3%.
`CCC(NCc1ccccc1)c1ccccc1OCC(=O)NC` (configuration not stated) showed an INHIBITION of 65.6%.
`Cc1ccc(N2CCCC(NCc3nnc(-c4ccco4)o3)C2)nn1` (configuration not stated) gave an INHIBITION of 50.3%.
With `CCC(CC)C(=O)NCc1cn2cc(Br)ccc2n1` the INHIBITION was 1.4%.
With `CC1CCCN(Cc2c(C3CC3)n(CC(=O)N(C)C)c3ncccc23)C1` (configuration not stated) the INHIBITION was -59.9%.
`CCOCC(=O)N1Cc2nnn(C)c2C(COCc2ccccn2)C1` (configuration not stated) was tested, and the INHIBITION was -123%.
`COc1c(F)cc(-c2cccc3c2OC(CN)C3)cc1F` (configuration not stated) gave an INHIBITION of 35.4%.
In the case of `Cc1nn(C)cc1CN1CCC(C2Nc3ccccc3S(=O)(=O)N2)CC1` (configuration not stated), the INHIBITION is reported as -123%.
Work on `Cc1cc(CNC(=O)NC(C)(CO)C2CC2)c(C)s1` (configuration not stated) yielded an INHIBITION of -55.5%.
Work on `Cc1nc(C2CCCNC2)cc(N(C)CCc2ccccc2)n1` (configuration not stated) yielded an INHIBITION of 53.5%.
Compound `c1cnc(N2CCC3(COCc4cnc(-c5cccnc5)nc43)C2)nc1` (configuration not stated) has an INHIBITION of -78.5%.
`COc1c(CNC2CCCOc3ccccc32)c(C(C)C)nn1C` (configuration not stated) gave an INHIBITION of 52.2%.
Work on `CCN1CCOC(CNCc2ccccc2OCc2ccccn2)C1` (configuration not stated) yielded an INHIBITION of 7.77%.
In the case of `C[C@@H]1CN(c2nc(N)nc3c2CCC3)C[C@]1(C)O`, the INHIBITION is reported as -48.4%.
`CCC(C(=O)Nc1ccc(-c2nc(C)n[nH]2)cc1)N1CCCC1=O` (configuration not stated) was tested, and the INHIBITION was -34.4%.
With `O=C1C(N2CCOCC2)CCCN1Cc1cccc(C(F)(F)F)c1` (configuration not stated) the INHIBITION was -61.2%.
In the case of `CS(=O)(=O)N1CCN(C(=O)C2CSCCC(=O)N2)CC1` (configuration not stated), the INHIBITION is reported as -38.6%.
Compound `CC(=O)N1N=C(COc2ccc3c(c2)OCO3)OC1c1cccc(Cl)c1` (configuration not stated) has an INHIBITION of -125%.
With `CCn1nc(C)c(CNC(=O)c2nnc3ccc(Cl)cc3n2)c1C` the INHIBITION was -2.95%.
In the case of `CN(C)CCCn1ccc(-c2cccc(-c3cncnc3)c2)n1`, the INHIBITION is reported as 14.5%.
`Cc1nc(NCc2cccnc2)cc(C2COCCN2)n1` (configuration not stated) was tested, and the INHIBITION was -124%.
In the case of `Cn1ccnc1CN1CCCC1CCc1ccccc1` (configuration not stated), the INHIBITION is reported as 37.6%.
Work on `COCC(=O)N1CCC(Oc2cccc(C)c2)CC1` yielded an INHIBITION of -127%.
`Cc1n[nH]cc1CNC1CCN(c2cccc(C(F)(F)F)c2)CC1` showed an INHIBITION of 62.8%.
Work on `Cc1nc(CO[C@@H]2CN(Cc3cnn(C)c3)[C@@H]3COC[C@@H]32)cs1` yielded an INHIBITION of -12.8%.
`COc1ccc2nnc(CCCC(=O)NCc3ccccc3OC)n2n1` was tested, and the INHIBITION was -64.6%.
Work on `COc1ccccc1OCCNCc1c(C)nn(C)c1N(C)C` yielded an INHIBITION of 60%.
In the case of `CC(C)Cn1nc(-c2ccc(C(=O)O)cc2)cc1-c1ccc(F)cc1`, the INHIBITION is reported as -57.3%.
`CC(C)n1nc(CN(C)C)c2c1CN(C(=O)CC1CC1)CC2` showed an INHIBITION of -91.2%.
In the case of `Cc1n[nH]cc1CNCC1(c2ccccc2Cl)CCOCC1`, the INHIBITION is reported as 57.1%.
With `COCC1Cn2nnc(-c3cnn(C)c3)c2CN1Cc1ccoc1` (configuration not stated) the INHIBITION was 28.8%.
With `Fc1ccc(CN2CCO[C@H]3[C@H](OCC4CCCC4)CC[C@@H]32)cc1` the INHIBITION was -74.2%.
In the case of `Cc1noc([C@@H]2CC[C@@H]3[C@@H](CCN3c3nnc(C)s3)O2)n1`, the INHIBITION is reported as -97.1%.
For `OCc1ccccc1CNCC1CNc2ccnn2C1` (configuration not stated), the INHIBITION was 2.15%.
For `OC1CCN(CCCNc2ncccn2)CC1`, the INHIBITION was -61.1%.
In the case of `c1cc(CN2CCCC2)ccc1CNc1cncc2nnnn12`, the INHIBITION is reported as -31.2%.
For `Cc1cc(Oc2ccccc2F)nc(C2CCCCN2)n1` (configuration not stated), the INHIBITION was 57.5%.
For `C[C@@H]1CN(Cc2cc(C3CCCCC3)no2)CC[C@]1(C)O`, the INHIBITION was -6.78%.
For `CC(C)n1nc(CN(C)C)c2c1CN(CC1CC1)CC2`, the INHIBITION was -87.1%.
In the case of `COc1cccc(-c2cc(NCC(=O)O)nc3[nH]ccc23)n1`, the INHIBITION is reported as -47%.
Work on `CCN(C)c1cc(CNC(=O)CNC(=O)CC2CCCCC2)ccn1` yielded an INHIBITION of -24.9%.
With `CC(C)C(=O)N1CCC(C2C(=O)Nc3ccccc32)CC1` (configuration not stated) the INHIBITION was -81.3%.
With `O=S(=O)(NCCc1ccccc1F)N1CCOCC1` the INHIBITION was -122%.
`Cc1c(Cl)cccc1S(=O)(=O)N1CCC(S(=O)(=O)c2nncn2C)CC1` gave an INHIBITION of -68.7%.
With `Cc1cc(C)n(C2CN(CC(O)COc3ccc(F)cc3)C2)n1` (configuration not stated) the INHIBITION was -18.8%.
